Here are results for 40 compounds from PubChem BioAssay (EPA / NIEHS).

Calls of active or inactive are those of the source. How the source made its calls: active means hit-call score of the fitted dose curve at least 0.9, where 1 is the maximum; inactive means score below 0.9.

A word on the AC50: it is the concentration giving half of the maximal activity seen.

Read-out in the test: HGF (gene 3082)
The test is described as follows: LTEA_HepaRG_HGF: Life Technologies and Expression Analysis (LTEA) Assay for Hepatocyte Growth Facto (HGF) using HepaRG (AID 2283505). The following applies: mRNA level, 48 h; actives raise or lower the signal. The procedure:
LTEA_HepaRG is a cell based, multiplexed-readout assay that uses HepaRG, a human liver cell line, with measurements taken at 48 hours after chemical dosing on a 96-well plate.LTEA_HepaRG_HGF is one of 102 assay component(s) measured in the LTEA HepaRG cell culture assay. It is a marker of Cell proliferation, survival, death.Data from the assay component LTEA_HepaRG_HGF was analyzed into 1 endpoint. This assay endpoint, LTEA_HepaRG_HGF, was analyzed with bidirectional fitting relative to DMSO as the negative control and baseline of activity. Using a type of inducible reporter, measures of mRNA induction for gain or loss-of-signal activity can be used to understand regulation of transcription factor activity. To generalize the intended target to other relatable targets, this assay endpoint is annotated to the growth factor intended target family, where the subfamily is hepatocyte growth factor.
A total of 1060 chemcials from the ToxCast library were tested in eight-point concentration-response experiments. Cell culture and cytotoxicity assays were conducted at Thermo Fisher Scientific's Custom Services facility (Madison, WI). A single lot of human HepaRG cells (Thermo Fisher Scientific, Frederick, MD) was used for the cell culture experiments. 96-well format collagen type I coated plates of human HepaRG cells were prepared using established methods. Briefly, cryopreserved HepaRG cells were thawed, plated at a density of approximately 100,000 cells/well in HepaRG Thaw, Plate, and General Purpose media (HPRG770, Thermo Fisher Scientific), and incubated for 48 hours. 0.5% DMSO was selected as vehicle control to balance the requisite need of DMSO in HepaRG cultures to maintain differentiation (for example, baseline metabolism, proportions of hepatocytes vs. cholangiocytes), while enabling further hepatic receptor pathway activation (for example, PXR and CAR) in response to chemical exposure. 48 hours after plating, the culture medium was replaced with HepaRG Serum-Free Incudtion Media. Cells were exposed to each test chemical in duplicate and maintained in CO2 incubators for another 48 hours. Chemical plates were thawed to room temperature and 200x concentrations of treatment groups were prepared. 8-point conentration-reponse curves were made with the highest exposure at 100 uM, followed by half-log dilutions, all in 0.5% DMSO. Each test plate contained variouse controls, induction positive controls (1mM phenobarbital), cytotoxicity positive controls ([…] aflatoxin B1), vehicle controls (0.5% DMSO), and total lysis controls (0.5% DMSO). Cell morphology images were taken using an Essen IncuCyte FLR automated microscope, with six 96-well plates imaged in about 24 minutes. Images were captured and exported and JPEG files. Spent culture media was transfered to black-well plates for the LDH assay, and remaining media was sorted at -80 C for later use. Cells were treated with RLT buffer and frozen until shipped for gene expression analysis. Total RNA was isolated from the cell suspension in 75 uL of Buffer RLT (Qiagen, Germantown, MD 20874) by Quintiles/Expression Analysis (Durham, NC) using a custom isolation procedure. Total RNA from each plate well was transferred to a preamplification plate. Fluidigm's 96.96 Dynamic ArrayTM (Fluidigm, Amsterdam, the Netherlands) technology was used for gene expression analyses by quantitative reverse transcription polymerase chain reaction (qRT-PCR, performed by Quintiles/Expression Analysis, Durham, NC)89. Standard TaqManTM Assays (Applied Biosystems/ThermoFisher Scientific, Foster City, CA) were used to assess the expression of 93 genes selected based on their selectivity and sensitivity to important hepatic receptors known to be modulated by environmental chemicals; importance in human hepatocyte functionality; and hepatotoxicity. […]
With `CC(C)(C)C(=O)C(Oc1ccc(Cl)cc1)n1cncn1` (stereo not given), the call was inactive.
The same measure, in the same setting: for `CCOc1nc(F)cc2nc(S(=O)(=O)Nc3c(Cl)cccc3Cl)nn12` the value was “inactive”; for `Cc1ccc(N=CN(C)C=Nc2ccc(C)cc2C)c(C)c1`, “inactive”; for `CC(C)Oc1cccc(NC(=O)c2ccccc2C(F)(F)F)c1`, “inactive”.
On the same count and under the same terms, as for `Clc1nc(Cl)nc(Nc2ccccc2Cl)n1`, the entry is “inactive”; as for `O=C(Nc1ccccc1-c1ccc(Cl)cc1)c1cccnc1Cl`, “inactive”.
For `CCOC(=O)C(C)OC(=O)c1cc(Oc2ccc(C(F)(F)F)cc2Cl)ccc1[N+](=O)[O-]` (stereo not given), the compound was called inactive.
The same measure, in the same setting: as for `CN/C(=N\[N+](=O)[O-])NCc1cnc(Cl)s1`, the entry is “inactive”.
Regarding `COC(=O)NS(=O)(=O)c1ccc(N)cc1`, the outcome was inactive.
For the compound `COCC(C)N(C(=O)CCl)c1c(C)csc1C` (stereo not given), the outcome was inactive.
On the same count and under the same terms, as for `COC(=O)N(C(=O)N1CO[C@@]2(C(=O)OC)Cc3cc(Cl)ccc3C2=N1)c1ccc(OC(F)(F)F)cc1`, the entry is “inactive”; as for `C=C(C)CN(CC)c1c([N+](=O)[O-])cc(C(F)(F)F)cc1[N+](=O)[O-]`, “inactive”; as for `CSC(=O)c1c(C(F)F)nc(C(F)(F)F)c(C(=O)SC)c1CC(C)C`, “inactive”.
Same read-out and setting: as for `CCN(CC)c1nc(C)cc(OP(=S)(OC)OC)n1`, the entry is “inactive”; as for `CCSC(=O)N1CCCCCC1`, “inactive”; as for `Cc1cc(C)nc(Nc2ccccc2)n1`, “inactive”.
The same measure, in the same setting: for `COP(=O)(OC)O/C(C)=C/C(=O)N(C)C` the value was “inactive”; for `COCC(=O)N(c1c(C)cccc1C)C(C)C(=O)OC` (stereo not given), “inactive”; for `N#CN=C1SCCN1Cc1ccc(Cl)nc1`, “inactive”.
Turning to `COC(=O)c1c(C(F)F)nc(C(F)(F)F)c(C2=NCCS2)c1CC(C)C`, the compound was classed as inactive.
For `CCOP(=O)(OCC)Oc1nc(Cl)c(Cl)cc1Cl`, the compound was classed as inactive.
Still for that read-out and setting: for `CC1(C)CON(Cc2ccccc2Cl)C1=O` the value was “inactive”; for `CC1(C)C(C=C(Cl)Cl)C1C(=O)OC(C#N)c1cccc(Oc2ccccc2)c1` (stereo not given), “inactive”; for `CC(C)NC(=O)N1CC(=O)N(c2cc(Cl)cc(Cl)c2)C1=O`, “inactive”.
`CCOc1nc(C(Cl)(Cl)Cl)ns1`: the concentration at half-maximal activity (AC50) was 1210 nM (active).
On to `Cc1nc(N(C)C)nc(OC(=O)N(C)C)c1C`, for which the compound was classed as inactive.
On the same count and under the same terms, as for `O=C(O)c1c(Cl)ccc2cc(Cl)cnc12`, the entry is “inactive”; as for `O=c1n(Cl)c(=O)n(Cl)c(=O)n1Cl`, “inactive”.
Take `COC(=O)NC(=S)Nc1ccccc1NC(=S)NC(=O)OC`: the call was inactive.
Same read-out and setting: for `O=C1C2CC=CCC2C(=O)N1SC(Cl)(Cl)Cl` (stereo not given) the value was “inactive”; for `CC(C)N1C(=O)N(c2ccccc2)CSC1=NC(C)(C)C`, “inactive”; for `Nc1c(Cl)c(F)nc(OCC(=O)O)c1Cl`, “inactive”.
Same read-out and setting: for `CC1(C)CCC(=Cc2ccc(Cl)cc2)C1(O)Cn1cncn1` (stereo not given) the value was “inactive”; for `CCN(CC)C(=O)C(C)Oc1cccc2ccccc12` (stereo not given), “inactive”; for `CS(=O)(=O)c1cc(C(F)(F)F)ccc1C(=O)c1cnoc1C1CC1`, “inactive”.
For the compound `Cn1c(-c2ccccc2)cc(-c2ccccc2)[n+]1C`, the compound was called inactive.
Still for that read-out and setting: for `COCc1cnc(C2=NC(C)(C(C)C)C(=O)N2)c(C(=O)O)c1` (stereo not given) the value was “inactive”; for `Nc1c(Cl)c(Cl)nc(C(=O)O)c1Cl`, “inactive”.
On the same count and under the same terms, as for `CCNP(=S)(OC)O/C(C)=C/C(=O)OC(C)C` (stereo not given), the entry is “inactive”.
Still for that read-out and setting: as for `CC(C)C1(C)N=C(c2ncccc2C(=O)O)NC1=O` (stereo not given), the entry is “inactive”.
